Inconclusive results are not listed. Where a call stands in place of a potency, no number is given. A number with no mark means an inactive call. Calls of active or inactive are those of the source. Calls follow the shape of the dose curve; as a rule, active = well fitted cell-killing curve with a large enough effect; inconclusive = small, poorly fitted or top-dose-only effect, or effect the other way; inactive = flat fitted curve, though single readings scatter.
Tests used:
Assay in all cases: Primary qHTS to identify gynecologic anti-cancer compounds using libraries of approved drugs and bioactive compounds (AID 1345084); also: nearly all actives have a fitted effect of over 55% in size
Details in all cases: Gynecologic cancer cell panel viability, ATPlite luminescence, 48 h; series mostly up to 57.5 µM
[1] = tested on: OV90
How it was run: (§1)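 Five-concentration response, 48 h; readout is ATP-driven luciferase luminescence.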

[2] = tested on: PA-1
How it was run: as §1

[3] = tested on: SKOV3
How it was run: as §1

[4] = tested on: Tov-21-G
How it was run: as §1

[5] = tested on: Tov112D
How it was run: as §1
Potency is read from the fitted curve at half-maximal effect.

Structure (SMILES)	Potency [1]	Potency [2]	Potency [3]	Potency [4]	Potency [5]	activity change, negative = cytotoxicity [1]	activity change, negative = cytotoxicity [2]	activity change, negative = cytotoxicity [3]	activity change, negative = cytotoxicity [4]	activity change, negative = cytotoxicity [5]
CC1(C)OC(=O)CC(O)C2(C)C1CC(=O)C1(C)C2C(O)CC2(C)C(c3ccoc3)OC(=O)C3OC321 (stereo not given)	inactive	inactive	inactive	inactive	inactive	–	–	–	–	–
CN1CCCC1Cc1c[nH]c2ccc(CCS(=O)(=O)c3ccccc3)cc12 (stereo not given)	inactive	inactive	inactive	inactive	inactive	–	–	–	–	–
COC(=O)c1ccc(OC)cc1O[C@@H]1O[C@H](CO[C@@H]2OC[C@@H](O)[C@H](O)[C@H]2O)[C@@H](O)[C@H](O)[C@H]1O	inactive	inactive	inactive	inactive	inactive	–	–	–	–	–
C/C1=C\CC[C@]2(C)O[C@H]2C(=O)c2c(C)coc2C1	inactive	10 µM (active)	7.94 µM (active)	8.91 µM (active)	4.47 µM (active)	–	–	–	–	–
CC(C)c1ccc2c(c1)C(=O)CC1C(C)(C(=O)O)CCCC21C (stereo not given)	inactive	inactive	inactive	inactive	inactive	–	–	–	–	–
NC1=NC2(c3cc(NC(=O)c4ccc(F)cn4)ccc3F)COCC2CS1 (stereo not given)	inactive	inactive	inactive	inactive	inactive	–	–	–	–	–
COC(=O)C1C(c2ccc(O)cc2)C(C(=O)O)C1c1ccc(O)cc1 (stereo not given)	inactive	inactive	inactive	inactive	inactive	–	–	–	–	–
COc1cnc(-c2ccc(Cn3c(CC(C)(C)C(=O)O)c(SC(C)(C)C)c4cc(OC[C@@H]5Cc6ccccc6N5C(C)=O)ccc43)cc2)nc1	inactive	inactive	inactive	inactive	inactive	–	–	–	–	–
CC1(C)CC[C@]2(C(=O)O[C@@H]3O[C@H](CO)[C@@H](O)[C@H](O)[C@H]3O)CC[C@]3(C)C(=CCC4[C@@]5(C)CC[C@H](O[C@@H]6O[C@H](C(=O)O)[C@@H](O)[C@H](O)[C@H]6OC6OC(CO)C(O)C(O)C6O)C(C)(C)C5CC[C@]43C)[C@@H]2C1 (stereo not given in full)	–	–	–	–	–	1.96% [at 11.6 µM]	17.8% [at 11.6 µM]	14.1% [at 11.6 µM]	6.86% [at 11.6 µM]	7.56% [at 11.6 µM]
Oc1ccc2c(-c3c(-c4ccccn4)nn4c3CCC4)ccnc2c1	inactive	inactive	inactive	inactive	inactive	–	–	–	–	–
CC(=O)c1[nH]cc(CCC(=O)O)c1CC(=O)O	inactive	inactive	inactive	inactive	inactive	–	–	–	–	–
C=C1C(O)CC2C(C(=O)O)=COC(O[C@@H]3O[C@H](COC(=O)c4ccc(O)cc4)[C@@H](O)[C@H](O)[C@H]3O)C12 (stereo not given in full)	inactive	inactive	inactive	inactive	inactive	–	–	–	–	–
CC(=O)O[C@@H]1[C@@H](O)[C@H](C)O[C@@H](O[C@H]2[C@@H]3C=CO[C@@H](O[C@@H]4O[C@H](CO)[C@@H](O)[C@H](O)[C@H]4OC(C)=O)[C@@H]3[C@@]3(CO)O[C@@H]23)[C@@H]1OC(=O)/C=C/c1ccc(O)cc1	inactive	inactive	inactive	inactive	inactive	–	–	–	–	–
COc1c2c(c(C)c3c1C(=O)OC3)OC1(C)CC(O)C34OC(O)(CCC3(C)C1C2)OC4(C)C (stereo not given)	inactive	inactive	inactive	inactive	inactive	–	–	–	–	–
CC(C)C(O)(CO)CCO[C@@H]1O[C@H](CO[C@H]2OC[C@](O)(CO)[C@H]2O)[C@@H](O)[C@H](O)[C@H]1O (stereo not given in full)	inactive	inactive	inactive	inactive	inactive	–	–	–	–	–
O=C(O[C@H]1[C@H](Oc2ccc(O)cc2CO)O[C@H](CO)[C@@H](O)[C@@H]1O)c1ccccc1	inactive	inactive	inactive	inactive	inactive	–	–	–	–	–
O=C(O)c1cc(O[C@@H]2O[C@H](CO)[C@@H](O)[C@H](O)[C@H]2O)ccc1O	inactive	inactive	inactive	inactive	inactive	–	–	–	–	–
CCC(=O)N1CCc2cc(OC)c(O)cc2C1	inactive	inactive	inactive	inactive	inactive	–	–	–	–	–
COCCCc1sc(-c2ccccc2)nc1C(=O)Nc1ccccc1-c1nc2cc(CN3CCCC3)cnc2s1	inactive	inactive	inactive	inactive	inactive	–	–	–	–	–
COc1ccc(-n2[nH]c3c(cnc4ccccc43)c2=O)cc1	inactive	inactive	inactive	inactive	inactive	–	–	–	–	–
O=C(Cc1ccccc1)OC[C@H]1O[C@H](O[C@H]2O[C@H](CO)[C@@H](O)[C@H](O)[C@H]2O)[C@H](O)[C@@H](O)[C@@H]1O	inactive	inactive	inactive	inactive	inactive	–	–	–	–	–
CC(=O)NCC1CN(c2ccc(-c3ccc(CNCc4cn[nH]n4)cc3)c(F)c2)C(=O)O1 (stereo not given)	inactive	inactive	inactive	inactive	inactive	–	–	–	–	–
